Test results reported in the supplement of paper PMC10849652.
Targets with a hit are over-represented here; the source holds about 8,800 in all. About 0.5% of all pairs of compound and target were hits.

The targets below were run with Cc1nc(Nc2ncc(C(=O)Nc3c(C)cccc3Cl)s2)cc(N2CCN(CCO)CC2)n1 [dasatinib] (assay: log2 fold change, soluble protein after heating vs DMSO (PISA); higher = thermal stabilisation; K562 lysate, 10 uM; active = over 0.2 and 3.5 SD of the protein, either way, in both replicates (recomputed)).
In short: (§1)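 To prepare the extract, K562 pellets were dounce-homogenised in PBS pH 7.4 with 1 mM MgCl2, giving crude material at 1 mg/mL protein. This was treated with 10 μM compound for 30 min, then heated in aliquots for 3 min over 48°C-58°C before pooling and addition of NP-40 to 0.5% at 4°C. Centrifugation at 21,000xg for 90 min left soluble protein in the supernatant, which TMTpro 16plex LC-MS/MS quantified with equalised channel sums. Results are log-two fold changes in thermal stability compared with solvent controls, from duplicates.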

UniProt P50570, sequence (P50570 whole entry, looked up): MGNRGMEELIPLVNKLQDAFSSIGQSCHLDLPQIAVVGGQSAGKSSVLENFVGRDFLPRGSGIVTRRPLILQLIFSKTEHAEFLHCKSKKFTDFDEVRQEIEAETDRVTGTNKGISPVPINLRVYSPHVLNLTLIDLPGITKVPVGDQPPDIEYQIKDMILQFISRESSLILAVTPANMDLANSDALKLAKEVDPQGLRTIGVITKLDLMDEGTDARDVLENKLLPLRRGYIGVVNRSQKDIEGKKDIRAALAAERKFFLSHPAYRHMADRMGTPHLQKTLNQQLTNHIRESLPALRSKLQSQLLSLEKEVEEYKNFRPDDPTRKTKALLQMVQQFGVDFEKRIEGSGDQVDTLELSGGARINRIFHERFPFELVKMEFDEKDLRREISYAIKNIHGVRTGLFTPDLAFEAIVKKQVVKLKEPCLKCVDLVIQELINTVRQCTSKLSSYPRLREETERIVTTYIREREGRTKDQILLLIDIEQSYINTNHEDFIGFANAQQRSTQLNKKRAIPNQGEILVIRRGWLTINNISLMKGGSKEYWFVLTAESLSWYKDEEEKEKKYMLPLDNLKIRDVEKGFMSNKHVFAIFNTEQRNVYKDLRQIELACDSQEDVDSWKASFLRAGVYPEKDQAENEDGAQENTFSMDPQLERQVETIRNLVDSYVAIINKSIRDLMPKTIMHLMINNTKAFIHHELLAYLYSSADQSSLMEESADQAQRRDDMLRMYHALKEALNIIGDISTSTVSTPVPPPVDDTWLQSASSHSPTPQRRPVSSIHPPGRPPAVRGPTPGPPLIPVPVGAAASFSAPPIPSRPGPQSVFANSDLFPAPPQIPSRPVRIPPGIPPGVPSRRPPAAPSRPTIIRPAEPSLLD
UniProt Q9NSV4, sequence (Q9NSV4 whole entry, looked up): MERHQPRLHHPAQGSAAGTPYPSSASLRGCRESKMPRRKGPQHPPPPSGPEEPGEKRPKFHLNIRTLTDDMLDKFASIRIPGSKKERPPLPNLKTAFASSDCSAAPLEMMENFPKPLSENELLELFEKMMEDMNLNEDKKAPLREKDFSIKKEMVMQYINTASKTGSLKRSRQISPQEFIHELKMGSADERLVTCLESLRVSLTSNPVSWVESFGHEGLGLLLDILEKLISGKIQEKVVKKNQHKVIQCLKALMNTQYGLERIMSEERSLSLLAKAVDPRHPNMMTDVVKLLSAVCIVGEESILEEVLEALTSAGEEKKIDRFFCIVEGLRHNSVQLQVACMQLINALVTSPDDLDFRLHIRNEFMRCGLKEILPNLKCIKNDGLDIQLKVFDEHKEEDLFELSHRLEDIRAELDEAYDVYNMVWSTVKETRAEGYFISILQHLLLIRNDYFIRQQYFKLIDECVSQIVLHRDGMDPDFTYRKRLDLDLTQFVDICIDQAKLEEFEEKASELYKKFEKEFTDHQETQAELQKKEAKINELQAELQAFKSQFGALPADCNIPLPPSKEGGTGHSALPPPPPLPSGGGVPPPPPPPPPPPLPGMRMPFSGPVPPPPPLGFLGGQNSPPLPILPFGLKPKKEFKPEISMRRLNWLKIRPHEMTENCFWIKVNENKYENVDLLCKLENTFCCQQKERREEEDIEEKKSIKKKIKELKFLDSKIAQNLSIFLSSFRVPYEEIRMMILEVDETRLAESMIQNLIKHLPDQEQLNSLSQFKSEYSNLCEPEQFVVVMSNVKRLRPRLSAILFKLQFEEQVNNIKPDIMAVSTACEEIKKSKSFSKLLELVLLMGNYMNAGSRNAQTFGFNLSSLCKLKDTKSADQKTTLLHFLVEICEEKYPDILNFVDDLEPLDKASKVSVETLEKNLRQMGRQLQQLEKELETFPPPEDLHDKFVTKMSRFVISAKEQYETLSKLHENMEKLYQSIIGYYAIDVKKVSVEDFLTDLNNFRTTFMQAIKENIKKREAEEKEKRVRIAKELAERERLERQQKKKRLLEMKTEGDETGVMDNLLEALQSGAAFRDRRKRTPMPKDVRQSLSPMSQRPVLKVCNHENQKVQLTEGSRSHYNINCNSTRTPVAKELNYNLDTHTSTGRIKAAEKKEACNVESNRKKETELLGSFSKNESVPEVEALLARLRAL
UniProt O75122, sequence (O75122 whole entry, looked up): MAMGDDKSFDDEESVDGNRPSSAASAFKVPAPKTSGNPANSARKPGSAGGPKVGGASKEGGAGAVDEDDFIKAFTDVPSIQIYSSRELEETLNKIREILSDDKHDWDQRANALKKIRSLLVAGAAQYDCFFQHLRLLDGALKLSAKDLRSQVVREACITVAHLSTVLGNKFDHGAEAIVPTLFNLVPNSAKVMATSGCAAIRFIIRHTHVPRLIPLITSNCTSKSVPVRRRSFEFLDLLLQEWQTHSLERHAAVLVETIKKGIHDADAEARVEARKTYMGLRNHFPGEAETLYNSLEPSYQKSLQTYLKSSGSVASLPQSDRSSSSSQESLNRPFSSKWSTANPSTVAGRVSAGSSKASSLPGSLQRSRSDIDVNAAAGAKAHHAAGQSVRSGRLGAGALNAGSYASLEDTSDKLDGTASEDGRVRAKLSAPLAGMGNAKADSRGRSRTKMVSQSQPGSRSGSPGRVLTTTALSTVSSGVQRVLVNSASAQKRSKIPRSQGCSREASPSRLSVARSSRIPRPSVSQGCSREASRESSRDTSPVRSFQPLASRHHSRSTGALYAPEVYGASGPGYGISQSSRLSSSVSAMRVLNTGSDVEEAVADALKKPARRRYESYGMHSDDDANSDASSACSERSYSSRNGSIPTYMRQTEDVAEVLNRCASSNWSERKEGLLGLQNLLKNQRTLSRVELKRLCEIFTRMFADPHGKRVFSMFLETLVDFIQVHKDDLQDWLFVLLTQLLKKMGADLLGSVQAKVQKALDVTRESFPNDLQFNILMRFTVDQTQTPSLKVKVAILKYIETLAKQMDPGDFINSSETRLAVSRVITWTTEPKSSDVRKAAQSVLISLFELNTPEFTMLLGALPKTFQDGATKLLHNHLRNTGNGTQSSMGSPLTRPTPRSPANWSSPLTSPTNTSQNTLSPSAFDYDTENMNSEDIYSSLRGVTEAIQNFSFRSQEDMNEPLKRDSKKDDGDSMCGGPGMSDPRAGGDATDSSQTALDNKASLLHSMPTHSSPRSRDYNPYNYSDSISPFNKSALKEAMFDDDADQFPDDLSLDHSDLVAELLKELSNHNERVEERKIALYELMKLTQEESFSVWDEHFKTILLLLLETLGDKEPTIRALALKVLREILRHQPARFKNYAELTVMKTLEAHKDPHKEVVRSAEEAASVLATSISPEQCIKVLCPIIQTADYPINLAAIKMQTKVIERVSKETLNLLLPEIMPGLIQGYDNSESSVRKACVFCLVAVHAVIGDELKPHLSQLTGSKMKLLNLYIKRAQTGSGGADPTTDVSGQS
UniProt Q1MSJ5, sequence (Q1MSJ5 whole entry, looked up): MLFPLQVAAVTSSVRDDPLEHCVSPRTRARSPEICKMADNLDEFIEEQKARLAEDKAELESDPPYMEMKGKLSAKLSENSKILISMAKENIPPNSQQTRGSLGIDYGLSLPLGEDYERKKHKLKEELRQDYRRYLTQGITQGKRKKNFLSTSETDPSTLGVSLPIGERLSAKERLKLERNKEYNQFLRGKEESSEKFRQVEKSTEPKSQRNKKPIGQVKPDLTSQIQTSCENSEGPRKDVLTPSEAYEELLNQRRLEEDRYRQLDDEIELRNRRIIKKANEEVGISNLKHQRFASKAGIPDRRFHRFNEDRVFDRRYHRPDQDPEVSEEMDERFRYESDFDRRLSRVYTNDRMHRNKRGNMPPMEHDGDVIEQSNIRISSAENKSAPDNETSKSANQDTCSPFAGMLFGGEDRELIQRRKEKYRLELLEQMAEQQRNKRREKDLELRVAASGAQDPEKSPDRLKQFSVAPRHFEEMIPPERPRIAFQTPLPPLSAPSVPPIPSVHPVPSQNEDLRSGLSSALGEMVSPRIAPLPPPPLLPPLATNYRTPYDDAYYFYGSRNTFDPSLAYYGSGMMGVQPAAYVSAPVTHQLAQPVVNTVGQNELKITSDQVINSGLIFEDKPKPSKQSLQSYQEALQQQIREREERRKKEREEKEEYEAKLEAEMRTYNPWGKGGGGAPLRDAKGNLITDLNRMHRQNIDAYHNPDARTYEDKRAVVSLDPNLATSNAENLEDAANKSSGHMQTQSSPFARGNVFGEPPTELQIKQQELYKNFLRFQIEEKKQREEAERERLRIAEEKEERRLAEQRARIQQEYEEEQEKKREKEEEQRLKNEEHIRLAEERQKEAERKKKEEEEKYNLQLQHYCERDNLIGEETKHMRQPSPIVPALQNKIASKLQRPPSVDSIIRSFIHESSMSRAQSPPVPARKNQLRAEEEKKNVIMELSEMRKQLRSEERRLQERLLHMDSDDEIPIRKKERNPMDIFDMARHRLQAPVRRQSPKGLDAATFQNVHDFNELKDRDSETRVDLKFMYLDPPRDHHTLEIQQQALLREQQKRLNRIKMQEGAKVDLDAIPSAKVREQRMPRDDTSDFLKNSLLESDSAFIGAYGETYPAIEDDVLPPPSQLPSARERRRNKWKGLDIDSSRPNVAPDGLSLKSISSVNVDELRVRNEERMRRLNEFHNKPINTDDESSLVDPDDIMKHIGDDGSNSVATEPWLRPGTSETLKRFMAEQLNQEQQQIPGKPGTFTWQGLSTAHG
UniProt O14757, sequence (O14757 whole entry, looked up): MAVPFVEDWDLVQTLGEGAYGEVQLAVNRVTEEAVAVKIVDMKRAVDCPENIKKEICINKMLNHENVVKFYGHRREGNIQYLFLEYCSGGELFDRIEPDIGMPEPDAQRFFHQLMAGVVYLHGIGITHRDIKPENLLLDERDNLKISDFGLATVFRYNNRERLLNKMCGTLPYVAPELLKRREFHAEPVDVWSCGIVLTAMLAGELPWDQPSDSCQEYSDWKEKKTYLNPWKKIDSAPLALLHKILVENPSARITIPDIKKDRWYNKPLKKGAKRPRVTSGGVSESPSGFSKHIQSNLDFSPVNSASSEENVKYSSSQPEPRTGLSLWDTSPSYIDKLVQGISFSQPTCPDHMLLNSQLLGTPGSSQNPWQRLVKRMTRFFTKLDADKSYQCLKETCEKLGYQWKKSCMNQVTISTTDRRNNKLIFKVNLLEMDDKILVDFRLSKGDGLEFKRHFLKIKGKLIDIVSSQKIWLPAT

Target	log2 fold change
COTL1 (UniProt Q14019)	0.024 (inactive)
DHCR7 (UniProt Q9UBM7)	0.011 (inactive)
DIAPH3 (UniProt Q9NSV4)	-0.167 (inactive)
DMAC2L (UniProt Q99766)	0.059 (inactive)
COQ8A (UniProt Q8NI60)	0.394 (inactive)
CLIP1 isoform 1 (UniProt P30622)	0.022 (inactive)
CORO7 isoform 3 (UniProt P57737)	-0.032 (inactive)
CLASP2 isoform 3 (UniProt O75122)	-0.024 (inactive)
COG5 isoform 2 (UniProt Q9UP83)	-0.153 (inactive)
DOCK7 (UniProt Q96N67)	0.01 (inactive)
CLUH (UniProt O75153)	-0.025 (inactive)
CRABP2 (UniProt P29373)	0.076 (inactive)
CUEDC2 (UniProt Q9H467)	0.015 (inactive)
CNOT6L (UniProt Q96LI5)	-0.053 (inactive)
COG4 (UniProt Q9H9E3)	-0.093 (inactive)
CLPTM1L (UniProt Q96KA5)	0.006 (inactive)
DPH5 isoform 5 (UniProt Q9H2P9)	0.418 (active)

Target	log2 fold change
CXXC1 isoform 2 (UniProt Q9P0U4)	-0.504 (inactive)
COG6 (UniProt Q9Y2V7)	-0.085 (inactive)
DENND4A isoform 2 (UniProt Q7Z401)	-0.008 (inactive)
CMBL (UniProt Q96DG6)	0.155 (inactive)
DNM2 isoform 4 (UniProt P50570)	-0.095 (inactive)
DMXL1 (UniProt Q9Y485)	-0.017 (inactive)
DNM2 (UniProt P50570)	-0.045 (inactive)
COG3 (UniProt Q96JB2)	-0.13 (inactive)
DPM1 (UniProt O60762)	0.028 (inactive)
CSPP1 (UniProt Q1MSJ5)	0.046 (inactive)
CNIH4 (UniProt Q9P003)	0.132 (inactive)
CSTF2 (UniProt P33240)	0.03 (inactive)
CXorf38 (UniProt Q8TB03)	-0.04 (inactive)
DHRS11 (UniProt Q6UWP2)	-0.018 (inactive)
CHEK1 (UniProt O14757)	0.02 (inactive)
COG2 (UniProt Q14746)	-0.024 (inactive)
CLIC2 (UniProt O15247)	-0.017 (inactive)

The targets below were run with Cc1ncc(-c2ccnc(Nc3ccc(S(C)(=O)=O)cc3)n2)n1C(C)C in the same assay as above.
In short: as §1

Target	log2 fold change
COTL1 (UniProt Q14019)	0.031 (inactive)
DHCR7 (UniProt Q9UBM7)	0 (inactive)
DIAPH3 (UniProt Q9NSV4)	-0.021 (inactive)
DMAC2L (UniProt Q99766)	-0.04 (inactive)
COQ8A (UniProt Q8NI60)	-0.211 (inactive)
CLIP1 isoform 1 (UniProt P30622)	0.013 (inactive)
CORO7 isoform 3 (UniProt P57737)	0.01 (inactive)
CLASP2 isoform 3 (UniProt O75122)	0.02 (inactive)
COG5 isoform 2 (UniProt Q9UP83)	-0.003 (inactive)
DOCK7 (UniProt Q96N67)	-0.03 (inactive)
CLUH (UniProt O75153)	-0.007 (inactive)
CRABP2 (UniProt P29373)	-0.066 (inactive)
CUEDC2 (UniProt Q9H467)	0.028 (inactive)
CNOT6L (UniProt Q96LI5)	0.001 (inactive)
COG4 (UniProt Q9H9E3)	0.008 (inactive)
CLPTM1L (UniProt Q96KA5)	0 (inactive)
DPH5 isoform 5 (UniProt Q9H2P9)	0.009 (inactive)

Target	log2 fold change
CXXC1 isoform 2 (UniProt Q9P0U4)	0.026 (inactive)
COG6 (UniProt Q9Y2V7)	-0.041 (inactive)
DENND4A isoform 2 (UniProt Q7Z401)	0.023 (inactive)
CMBL (UniProt Q96DG6)	0.006 (inactive)
DNM2 isoform 4 (UniProt P50570)	-0.03 (inactive)
DMXL1 (UniProt Q9Y485)	-0.005 (inactive)
DNM2 (UniProt P50570)	-0.016 (inactive)
COG3 (UniProt Q96JB2)	-0.002 (inactive)
DPM1 (UniProt O60762)	-0.014 (inactive)
CSPP1 (UniProt Q1MSJ5)	0.011 (inactive)
CNIH4 (UniProt Q9P003)	-0.12 (inactive)
CSTF2 (UniProt P33240)	-0.017 (inactive)
CXorf38 (UniProt Q8TB03)	0.053 (inactive)
DHRS11 (UniProt Q6UWP2)	0.008 (inactive)
CHEK1 (UniProt O14757)	-0.048 (inactive)
COG2 (UniProt Q14746)	0.096 (inactive)
CLIC2 (UniProt O15247)	0.004 (inactive)
